# According to PubChem BioAssay AID652208 (Broad Institute, 2013):
# Measured potencies and affinities stand elsewhere. A number with no mark means an inactive call.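 How the source made its calls: active means Loss of cell signal with fitted half-effect dose at or below twice the top valid tested dose; inconclusive means Poor fit, or flat fit from -70 to -30 percent; inactive means Half-effect above limit, rising signal, or flat within 30 percent.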
# Experiment: HEK293T cell cytotoxicity, dose response, cytotoxicity control for HIV Vif inhibitor project, cherry-picks (AID 652208);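 further: 0% = median neutral control wells and -100% = median staurosporine control wells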
# Settings: HEK293T viability, CellTiter-Glo luminescence, 24 h; series mostly up to 26 µM; activity change, negative = cytotoxicity: at the top concentration
row,SMILES,"activity change, negative = cytotoxicity"
1,COc1cc(-c2cnc3c(NC=O)cc(-c4ccccc4)cn23)cc(OC)c1OC,-9.14%
2,CN(C)c1ccc(C(=O)c2ccc(N(C)C)c3ccccc23)cc1,-15.2%
3,CC(C)C(=O)N=C1SC2CS(=O)(=O)CC2N1Cc1ccccc1 (configuration not stated),-10.6%
4,CCCOc1ccc(C(O)(CCC)CCN2CCCCC2)cc1 (configuration not stated),-4.04%
5,CCN(CCCNC(=O)C1CCC(=O)N1Cc1ccc(C)cc1)c1cccc(C)c1 (configuration not stated),-8.75%
6,O=C(CCCCn1ccc(=O)[nH]c1=O)Nc1ccc(O)c(C(=O)O)c1,-5.73%
7,CCC(=O)Nc1ccc(-c2nnc(SCc3ccc(C(=O)Nc4nccs4)cc3)n2CC)cc1,-3.47%
8,O=C(O)CCCCn1c(SCc2ccccc2Cl)nc2ccsc2c1=O,-2.34%
9,CCn1c(CC(=O)Nc2ccccc2)nnc1SCC(=O)Nc1nnc(C)s1,4.17%
10,N#Cc1cc2c(=O)n3ccccc3nc2n(-c2ccccc2Cl)c1=O,-12.7%
11,COc1ccccc1N1C(=O)c2cccc3c(N(C)CCO)ccc(c23)C1=O,0.642%
12,Nc1nonc1-c1nc2ccccc2n1CC(=O)NC1CCCC1,4.56%
13,O=C(O)c1ccc(-c2nc(-c3cccc(C(F)(F)F)c3)cs2)cc1,-7.98%
14,CCN(CC)C(=O)c1sc2nc(-c3cccs3)cc(-c3cccs3)c2c1N,-4.67%
15,CCOC(=O)C1=C(C)NC(=O)NC1,4.76%
16,COc1c2ccoc2nc2c(OC)c(OC[C@@H](O)C(C)(C)O)ccc12,8.74%
17,CCC1(CC)NC(=O)N(CC(=O)Nc2ccc(OCc3ccccc3)cc2)C1=O,-11.7%
18,COc1ccc2nc(N3C(=O)C(O)=C(C(=O)c4ccco4)C3c3ccccc3OC)sc2c1 (configuration not stated),7.88%
19,Cc1cc(C(=O)Nc2c(F)c(F)c(F)c(F)c2F)n(-c2ccccc2)n1,-23.7%

row,SMILES,"activity change, negative = cytotoxicity"
1,Cc1nc(NC(=O)C(C)Oc2cccc(Cl)c2)sc1C(=O)N(C)C (configuration not stated),-12.6%
2,CC(C)CCNC(=O)CCc1nnc(COc2ccccc2)o1,-2.04%
3,O=C(CN(C(=O)c1csnn1)c1ccc(F)cc1)NCc1ccc2c(c1)OCO2,-5.58%
4,NS(=O)(=O)c1ccc(NC(=O)CCC(=O)N2CCOCC2)cc1,3.75%
5,COC(=O)c1cc(Cl)c(NC(=O)c2cc3ccccc3o2)cc1OC,8.12%
6,CCCCn1c(-c2ccncc2)nc2c1c(=O)[nH]c(=O)n2CC(C)C,-14.9%
7,CCC(C)NC(=O)Cn1c(=O)n(-c2ccccc2)c(=O)c2ccc(C(=O)NCc3ccco3)cc21 (configuration not stated),-1.22%
8,CCc1nn(-c2cc(Oc3cccc4ccccc34)nc(-c3ccccc3)n2)c(N)c1C#N,-6.13%
9,COc1cc2ccccc2cc1C(=O)Nc1ccc(Cl)cn1,-22.3%
10,COc1ccc(CC(=O)OCC(=O)NCc2ccc(Cl)cc2)cc1,-9.68%
11,CCOc1ccc(CC(=O)Nc2sc(Cc3ccccc3)c(C)c2C(N)=O)cc1OCC,-5.74%
12,CCN(CC)C(=O)c1cccc(NC(=O)C2=COCCO2)c1,-6.02%
13,Cc1cccc(Nc2nc(-c3ccc(O)c(O)c3)cs2)n1,-4.86%
14,CCc1cccc2cc3c(N)c(C(=O)Nc4ccc(S(=O)(=O)N5CCCC5)cc4)sc3nc12,0.681%
15,Cc1ccc2c(c1)C1CN(C)CCC1N2S(=O)(=O)c1cccc(C(F)(F)F)c1 (configuration not stated),-8.3%
16,O=C(c1ccc(Cl)c(Cl)c1)N(Cc1ccco1)c1ccc(O)cc1,-6.38%
17,O=C1S/C(=C/c2ccc(N3CCOCC3)o2)C(=O)N1Cc1c(F)cccc1Cl,-15.8%
18,CCn1c(SCc2nc3ccccc3c(=O)[nH]2)nc2ccccc2c1=O,-8.27%
